PubChem BioAssay AID1159580 (chemical genetic matrix, 2015)
Out of some 5,500 compounds screened, about 2,000 (36%) were called active. Roughly 18% stayed inconclusive and do not appear here. Rule as the data show it: active = normalized growth mostly below about 0.91 (no sharp cut-off); inconclusive = no clear call, values can overlap the other calls; inactive = mostly above about 0.92. The list shows a part of the results.

Assay: chemical genetic growth profiling, strain panel (AID 1159580);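 also: tested at 20 µM; growth read once vehicle control cultures reached saturation at 30 °C; 1 = growth at the plate median or of vehicle wells; lower values mean less growth of the strain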
Conditions: growth OD
[1] = S. cerevisiae deletion strains, locus YDR150W, strain NUM1, active compounds read low
[2] = S. cerevisiae deletion strains, locus YJR075W, strain HOC1, active compounds read low
[3] = S. cerevisiae deletion strains, locus YNL322C, strain KRE1, active compounds read low
[4] = S. cerevisiae deletion strains, locus YPL241C, strain CIN2, active compounds read low
[5] = S. cerevisiae deletion strains, locus YJL187C, strain SWE1, active compounds read low

Measured: normalized growth

NC(CCP(=O)(O)O)C(=O)O (configuration not stated)
inactive: S. cerevisiae deletion strains, locus YAL040C, strain CLN3, active compounds read low 1.01 | S. cerevisiae deletion strains, locus YCL061C, strain MRC1 (second series), active compounds read low 1 | [1] 1.01 | S. cerevisiae deletion strains, locus YDR363W, strain ESC2, active compounds read low 0.988 | S. cerevisiae deletion strains, locus YER002W, strain NOP16, active compounds read low 1.02 | [2] 0.992 | S. cerevisiae deletion strains, locus YNL175C, strain NOP13, active compounds read low 1 | S. cerevisiae deletion strains, locus YNL197C, strain WHI3, active compounds read low 0.983 | S. cerevisiae deletion strains, locus YNL224C, strain SQS1, active compounds read low 0.989 | [3] 0.986 | S. cerevisiae deletion strains, locus YOR083W, strain WHI5 (second series), active compounds read low 1.01 | [4] 1

CC(C)(C)S(=O)(=O)c1cnc(N)nc1N
inactive: S. cerevisiae deletion strains, locus YAL013W, strain DEP1, active compounds read low 1.03 | S. cerevisiae deletion strains, locus YBR229C, strain ROT2, active compounds read low 1.01 | S. cerevisiae deletion strains, locus YDL101C, strain DUN1, active compounds read low 1 | [1] 0.969 | S. cerevisiae deletion strains, locus YEL061C, strain CIN8, active compounds read low 0.993 | S. cerevisiae deletion strains, locus YGR078C, strain PAC10, active compounds read low 1.01 | S. cerevisiae deletion strains, locus YGR229C, strain SMI1, active compounds read low 1.01 | S. cerevisiae deletion strains, locus YHR030C, strain SLT2, active compounds read low 1.07 | S. cerevisiae deletion strains, locus YHR087W, strain rtc3, active compounds read low 1 | [5] 1.02 | S. cerevisiae deletion strains, locus YJR043C, strain POL32, active compounds read low 0.985 | [2] 1.01 | S. cerevisiae deletion strains, locus YKL190W, strain CNB1, active compounds read low 1 | S. cerevisiae deletion strains, locus YLR039C, strain RIC1, active compounds read low 1.05 | S. cerevisiae deletion strains, locus YLR058C, strain SHM2 (second series), active compounds read low 1.01 | S. cerevisiae deletion strains, locus YLR085C, strain ARP6, active compounds read low 1.05 | S. cerevisiae deletion strains, locus YLR262C, strain YPT6, active compounds read low 1.06 | S. cerevisiae deletion strains, locus YML094W, strain GIM5, active compounds read low 1.01 | S. cerevisiae deletion strains, locus YMR219W, strain ESC1, active compounds read low 1.01 | S. cerevisiae deletion strains, locus YMR263W, strain SAP30, active compounds read low 0.986 | S. cerevisiae deletion strains, locus YNL153C, strain GIM3, active compounds read low 1 | S. cerevisiae deletion strains, locus YNL298W, strain CLA4 (second series), active compounds read low 1.04 | [3] 1.02 | S. cerevisiae deletion strains, locus YNR030W, strain Alg12, active compounds read low 1.03 | S. cerevisiae deletion strains, locus YPL055C, strain LGE1, active compounds read low 0.972 | [4] 1.02 | S. cerevisiae deletion strains, locus YPR135W, strain CTF4, active compounds read low 1.03 | S. cerevisiae strains, strain wild type, active compounds read low 1.01

CC12CCC(O)CC1CCc1ccccc12 (configuration not stated)
active: S. cerevisiae deletion strains, locus YDR392W, strain spt3, active compounds read low 0.634 | S. cerevisiae deletion strains, locus YLR262C, strain YPT6 (second series), active compounds read low 0.826
inactive: S. cerevisiae deletion strains, locus YAL021C, strain ccr4, active compounds read low 0.993 | S. cerevisiae deletion strains, locus YAL026C, strain drs2, active compounds read low 0.972 | S. cerevisiae deletion strains, locus YAL030W, strain snc1, active compounds read low 0.982 | S. cerevisiae deletion strains, locus YBL061C, strain skt5, active compounds read low 0.967 | S. cerevisiae deletion strains, locus YBR009C, strain hhf1, active compounds read low 0.932 | S. cerevisiae deletion strains, locus YBR023C, strain chs3, active compounds read low 0.967 | S. cerevisiae deletion strains, locus YBR171W, strain sec66, active compounds read low 0.938 | S. cerevisiae deletion strains, locus YBR231C, strain swc5, active compounds read low 0.998 | S. cerevisiae deletion strains, locus YBR279W, strain paf1, active compounds read low 0.981 | S. cerevisiae deletion strains, locus YCL011C, strain gbp2, active compounds read low 0.981 | S. cerevisiae deletion strains, locus YCL016C, strain dcc1, active compounds read low 0.977 | S. cerevisiae deletion strains, locus YCL061C, strain MRC1, active compounds read low 0.967 | S. cerevisiae deletion strains, locus YCL069W, strain vba3, active compounds read low 0.974 | S. cerevisiae deletion strains, locus YCR088W, strain abp1, active compounds read low 0.978 | S. cerevisiae deletion strains, locus YDL005C, strain med2, active compounds read low 0.97 | S. cerevisiae deletion strains, locus YDL040C, strain nat1, active compounds read low 0.979 | S. cerevisiae deletion strains, locus YDR001C, strain nth1, active compounds read low 0.971 | S. cerevisiae deletion strains, locus YDR069C, strain doa4, active compounds read low 0.984 | S. cerevisiae deletion strains, locus YDR137W, strain rgp1, active compounds read low 0.871 | S. cerevisiae deletion strains, locus YDR159W, strain sac3, active compounds read low 0.936 | S. cerevisiae deletion strains, locus YDR195W, strain ref2 1 | S. cerevisiae deletion strains, locus YDR297W, strain sur2, active compounds read low 0.971 | S. cerevisiae deletion strains, locus YDR334W, strain swr1, active compounds read low 0.989 | S. cerevisiae deletion strains, locus YDR335W, strain msn5, active compounds read low 0.972 | S. cerevisiae deletion strains, locus YEL003W, strain gim4, active compounds read low 0.96 | S. cerevisiae deletion strains, locus YEL037C, strain rad23, active compounds read low 0.98 | S. cerevisiae deletion strains, locus YEL061C, strain CIN8 (second series), active compounds read low 0.964 | S. cerevisiae deletion strains, locus YER015W, strain faa2, active compounds read low 0.983 | S. cerevisiae deletion strains, locus YER016W, strain bim1, active compounds read low 0.969 | S. cerevisiae deletion strains, locus YER111C, strain swi4, active compounds read low 0.96 | S. cerevisiae deletion strains, locus YER155C, strain BEM2 (second series), active compounds read low 0.944 | S. cerevisiae deletion strains, locus YFR010W, strain ubp6, active compounds read low 0.979 | S. cerevisiae deletion strains, locus YGL167C, strain pmr1, active compounds read low 0.962 | S. cerevisiae deletion strains, locus YGL173C, strain kem1, active compounds read low 0.957 | S. cerevisiae deletion strains, locus YGL227W, strain vid30, active compounds read low 0.961 | S. cerevisiae deletion strains, locus YGL240W, strain doc1, active compounds read low 0.901 | S. cerevisiae deletion strains, locus YGL253W, strain hxk2, active compounds read low 0.969 | S. cerevisiae deletion strains, locus YHR013C, strain ard1, active compounds read low 0.974 | S. cerevisiae deletion strains, locus YHR027C, strain rpn1, active compounds read low 0.991 | S. cerevisiae deletion strains, locus YHR142W, strain chs7, active compounds read low 0.973 | S. cerevisiae deletion strains, locus YJL092W, strain hpr5, active compounds read low 0.983 | S. cerevisiae deletion strains, locus YJL095W, strain BCK1 (second series), active compounds read low 0.99 | S. cerevisiae deletion strains, locus YJL115W, strain asf1, active compounds read low 0.977 | S. cerevisiae deletion strains, locus YJL129C, strain trk1, active compounds read low 0.92 | S. cerevisiae deletion strains, locus YJL154C, strain vps35, active compounds read low 0.99 | S. cerevisiae deletion strains, locus YJL164C, strain tpk1, active compounds read low 0.968 | S. cerevisiae deletion strains, locus YJL166W, strain qcr8, active compounds read low 0.946 | [5] 0.971 | S. cerevisiae deletion strains, locus YKL160W, strain elf1, active compounds read low 0.993 | S. cerevisiae deletion strains, locus YKR026C, strain gcn3, active compounds read low 0.954 | S. cerevisiae deletion strains, locus YKR091W, strain srl3, active compounds read low 0.969 | S. cerevisiae deletion strains, locus YLL001W, strain dnm1, active compounds read low 0.991 | S. cerevisiae deletion strains, locus YLL026W, active compounds read low 0.982 | S. cerevisiae deletion strains, locus YLL041C, strain sdh2, active compounds read low 0.974 | S. cerevisiae deletion strains, locus YLR027C, strain aat2, active compounds read low 0.984 | S. cerevisiae deletion strains, locus YLR221C, strain rsa3, active compounds read low 0.98 | S. cerevisiae deletion strains, locus YLR258W, strain gsy2, active compounds read low 0.968 | S. cerevisiae deletion strains, locus YLR320W, strain mms22, active compounds read low 0.906 | S. cerevisiae deletion strains, locus YLR342W, strain FKS1, active compounds read low 0.965 | S. cerevisiae deletion strains, locus YLR357W, strain rsc2, active compounds read low 0.935 | S. cerevisiae deletion strains, locus YLR370C, strain arc18, active compounds read low 0.969 | S. cerevisiae deletion strains, locus YLR384C, strain iki3, active compounds read low 0.993 | S. cerevisiae deletion strains, locus YML120C, strain ndi1, active compounds read low 0.955 | S. cerevisiae deletion strains, locus YMR058W, strain fet3, active compounds read low 0.97 | S. cerevisiae deletion strains, locus YMR125W, strain sto1, active compounds read low 1 | S. cerevisiae deletion strains, locus YMR129W, active compounds read low 0.961 | S. cerevisiae deletion strains, locus YMR205C, strain PFK2, active compounds read low 0.902 | S. cerevisiae deletion strains, locus YMR231W, strain pep5, active compounds read low 0.988 | S. cerevisiae deletion strains, locus YNL071W, strain lat1, active compounds read low 0.959 | S. cerevisiae deletion strains, locus YNL209W, strain ssb2, active compounds read low 0.988 | S. cerevisiae deletion strains, locus YNL248C, strain rpa49, active compounds read low 0.985 | S. cerevisiae deletion strains, locus YNL322C, strain KRE1 (second series), active compounds read low 0.959 | S. cerevisiae deletion strains, locus YNR049C, strain mso1, active compounds read low 0.971 | S. cerevisiae deletion strains, locus YOR001W, strain rrp6, active compounds read low 0.967 | S. cerevisiae deletion strains, locus YOR070C, strain gyp1, active compounds read low 0.973 | S. cerevisiae deletion strains, locus YOR080W, strain dia2, active compounds read low 0.968 | S. cerevisiae deletion strains, locus YOR083W, strain WHI5, active compounds read low 0.99 | S. cerevisiae deletion strains, locus YOR106W, strain vam3, active compounds read low 0.966 | S. cerevisiae deletion strains, locus YOR265W, strain rbl2, active compounds read low 0.992 | S. cerevisiae deletion strains, locus YOR270C, strain vph1, active compounds read low 0.94 | S. cerevisiae deletion strains, locus YOR290C, strain snf2, active compounds read low 0.898 | S. cerevisiae deletion strains, locus YPL051W, strain arl3, active compounds read low 0.986 | S. cerevisiae deletion strains, locus YPL078C, strain atp4, active compounds read low 0.973 | S. cerevisiae deletion strains, locus YPL106C, strain sse1, active compounds read low 1.01 | S. cerevisiae deletion strains, locus YPL240C, strain hsp82, active compounds read low 0.991
